Compounds with a hit are over-represented: about 2.9% of the library has one in this group of screens.
ADAM17 inh: inhibitors of human ADAM17 | inhibition, % at 6.95 µM | recombinant ADAM17, EDANS/DABCYL FRET peptide cleavage | 0.83% of 370,000 active | AID 720648;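 active = inhibition above the mean of compounds lying between control limits plus 3 SD, set per campaign, cut at about 8.5% in these data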
PLC-beta3 inh: PLC-beta3 (human) inhibition, primary screen. Q01970. Purified PLC-beta3, fluorogenic substrate, fluorescence. inhibition, % at 12.2 µM. 0.18% of 370,000 active. AID 720704; in the data active = inhibition above about 11%
ADAM10 inh: ADAM10 inhibition, QFRET primary screen. recombinant ADAM10, EDANS/DABCYL FRET peptide cleavage, 3 h. inhibition, % at 7 µM. 0.62% of 370,000 active. AID 720582;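 active = inhibition above a per-campaign cutoff equal to the mean of compounds falling between control-based bounds plus 3 SD, cut at about 20% in these data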
KLK7 zymogen act: proKLK7 (human) activation, primary screen. P49862. purified proKLK7, EDANS-DABCYL substrate fluorescence; 100% is mature enzyme control, 0% vehicle. activation, % at 7 µM. 0.9% of 370,000 active. AID 652039;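 active = activation above the mean of all tested compounds plus 3 SD, computed per campaign excluding outliers beyond control limits, cut at about 13% in these data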
PLCg1 inh: inhibitors of human phospholipase C gamma1. P19174. purified PLC-gamma1, fluorogenic substrate, fluorescence. inhibition, % at 12.2 µM. 0.84% of 370,000 active; in the data active = inhibition above about 9.5%
ADAM10 confirm: confirmation of inhibitors of human ADAM10 | AID 743208 | ADAM10 QFRET peptide cleavage, EDANS fluorescence | 1% of 2,100 active | shares compounds with ADAM10 inh | inhibition, % at 6.95 µM;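 active = inhibition above about 20% chosen separately for each screening run, limit read from the data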
ADAM17 counter: inhibits human ADAM17 in ADAM10 exosite counter-screen. shares compounds with ADAM10 inh. ADAM17 QFRET peptide cleavage, EDANS fluorescence. inhibition, % at 6.95 µM. 0.5% of 2,100 active. AID 743214;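 active = mean triplicate inhibition above the solvent-only control wells' mean plus 3 SD, cut at about 12% in these data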
Numbers stand for hits.

Results for COCCCN1C(=O)[C@H](CC(=O)NCc2cccc3ccccc23)[C@]2(C(=O)OC)CCCCC=C12 ?
ADAM17 inh: inactive; PLC-beta3 inh: inactive; ADAM10 inh: inactive; KLK7 zymogen act: inactive; PLCg1 inh: inactive

How did Cc1cc(Nc2c(C)n(C)n(-c3ccccc3)c2=O)n2c(nc3ccccc32)c1C#N do in these assays?
ADAM17 inh: inactive; PLC-beta3 inh: inactive; ADAM10 inh: inactive; KLK7 zymogen act: inactive; PLCg1 inh: inactive

Results for COc1cc(C(=O)NNC(=O)c2ccc3c(c2)OCCO3)cc(OC)c1OC ?
ADAM17 inh: inactive; PLC-beta3 inh: inactive; ADAM10 inh: inactive; KLK7 zymogen act: inactive; PLCg1 inh: inactive

How did N#Cc1ccccc1NC(=O)COC(=O)c1cccs1 do in these assays?
ADAM17 inh: inactive; PLC-beta3 inh: inactive; ADAM10 inh: inactive; KLK7 zymogen act: inactive; PLCg1 inh: inactive

Results for Cc1ccc(C(c2cc(Br)ccc2O)N2CCSCC2)cc1 (stereo not given) ?
ADAM17 inh: inactive; PLC-beta3 inh: inactive; ADAM10 inh: 25; KLK7 zymogen act: inactive; PLCg1 inh: inactive; ADAM10 confirm: inactive; ADAM17 counter: inactive

Results for COc1ccc(/C=N/NC(=O)CNC(=O)c2ccncc2)cc1OC ?
ADAM17 inh: inactive; PLC-beta3 inh: inactive; ADAM10 inh: inactive; KLK7 zymogen act: inactive; PLCg1 inh: inactive

Results for COc1ccc([C@H]2CC(=O)C=C(c3ccc(F)cc3OCc3ccccc3)C2)cc1 ?
ADAM17 inh: inactive; PLC-beta3 inh: inactive; ADAM10 inh: inactive; KLK7 zymogen act: inactive; PLCg1 inh: inactive

Results for Cc1[nH]nc(-c2ccc(O)cc2O)c1-c1ccc(Cl)cc1 ?
ADAM17 inh: inactive; PLC-beta3 inh: inactive; ADAM10 inh: 20; KLK7 zymogen act: inactive; PLCg1 inh: inactive; ADAM10 confirm: inactive; ADAM17 counter: inactive

What do the screens show for `CSc1ccc(CN(C)C(=O)c2ccc(S(=O)(=O)Nc3ccccc3)cc2)cc1`?
ADAM17 inh: inactive; PLC-beta3 inh: inactive; ADAM10 inh: 21; KLK7 zymogen act: inactive; PLCg1 inh: inactive; ADAM10 confirm: inactive; ADAM17 counter: inactive

How did CC1=NNC(=O)/C1=C\c1cn(-c2ccccc2)nc1-c1ccccc1 do in these assays?
ADAM17 inh: 16; PLC-beta3 inh: inactive; ADAM10 inh: 24; KLK7 zymogen act: inactive; PLCg1 inh: 10; ADAM10 confirm: inactive; ADAM17 counter: inactive

What do the screens show for `CCO[C@@H]1OC(C(=O)NCc2nc3ccccc3[nH]2)=C[C@H](c2csc3ccccc23)[C@H]1CCCO`?
ADAM17 inh: inactive; PLC-beta3 inh: inactive; ADAM10 inh: 20; KLK7 zymogen act: inactive; PLCg1 inh: inactive; ADAM10 confirm: inactive; ADAM17 counter: inactive

How did Cc1cccc(NC(=O)CCCN=C2NS(=O)(=O)c3ccccc32)c1C do in these assays?
ADAM17 inh: inactive; PLC-beta3 inh: inactive; ADAM10 inh: 56; KLK7 zymogen act: inactive; PLCg1 inh: inactive; ADAM10 confirm: inactive; ADAM17 counter: inactive

Results for COc1ccc(C(=O)N/N=C(\c2ccccc2)c2ccccn2)cc1 ?
ADAM17 inh: inactive; PLC-beta3 inh: inactive; ADAM10 inh: inactive; KLK7 zymogen act: inactive; PLCg1 inh: inactive

What do the screens show for `O=C(NC1=N[C@@]2(C=C3CCCCC3n3c(=O)n(-c4ccccc4)c(=O)n32)[C@H](Cc2ccccc2)N1Cc1ccccc1)c1ccccc1` (stereo not given in full)?
ADAM17 inh: 9.7; PLC-beta3 inh: inactive; ADAM10 inh: 20.4; KLK7 zymogen act: inactive; PLCg1 inh: inactive; ADAM10 confirm: inactive; ADAM17 counter: inactive

What do the screens show for `CCCCn1nnnc1C(c1ccccc1)N1CCN(c2ccc(F)cc2)CC1` (stereo not given)?
ADAM17 inh: inactive; PLC-beta3 inh: inactive; ADAM10 inh: inactive; KLK7 zymogen act: inactive; PLCg1 inh: inactive

Results for CC(C)(C)[C@@H]1COC(=O)[C@@H](Cc2ccc(F)cc2)CC/C=C\C[C@@H](CC(=O)N(CCO)Cc2ccccc2)C(=O)N1 ?
ADAM17 inh: inactive; PLC-beta3 inh: inactive; ADAM10 inh: inactive; KLK7 zymogen act: inactive; PLCg1 inh: inactive

What do the screens show for `O=C(NCCCN1CCOCC1)c1ccc2c(c1)N(Cc1ccccc1)CCS2`?
ADAM17 inh: inactive; PLC-beta3 inh: inactive; ADAM10 inh: inactive; KLK7 zymogen act: inactive; PLCg1 inh: inactive

Results for COc1cc(Sc2ccc(C)cc2)c(OC)cc1N ?
ADAM17 inh: inactive; PLC-beta3 inh: inactive; ADAM10 inh: 30; KLK7 zymogen act: inactive; PLCg1 inh: inactive; ADAM10 confirm: inactive; ADAM17 counter: inactive

Results for COC(=O)c1cn[nH]c1NC(=S)Nc1ccccc1C ?
ADAM17 inh: inactive; PLC-beta3 inh: inactive; ADAM10 inh: 25; KLK7 zymogen act: inactive; PLCg1 inh: inactive; ADAM10 confirm: inactive; ADAM17 counter: inactive

How did CC(=O)N1c2ccc(S(=O)(=O)NCC3CCC(C(=O)NCc4ccc(C)cc4)CC3)cc2CC1C (stereo not given) do in these assays?
ADAM17 inh: inactive; PLC-beta3 inh: inactive; ADAM10 inh: 74.0; KLK7 zymogen act: inactive; PLCg1 inh: inactive; ADAM10 confirm: inactive; ADAM17 counter: inactive

Results for Cc1cccc(C)c1-n1c(SCC(=O)NCc2ccco2)nc2ccccc2c1=O ?
ADAM17 inh: inactive; PLC-beta3 inh: inactive; ADAM10 inh: inactive; KLK7 zymogen act: inactive; PLCg1 inh: inactive

How did Nc1[nH]c(C(=O)c2ccccc2)c(-c2ccc3ccccc3c2)c1C(=O)NCCc1ccc(Cl)cc1 do in these assays?
ADAM17 inh: inactive; PLC-beta3 inh: inactive; ADAM10 inh: inactive; PLCg1 inh: inactive

How did CCCOc1ccc(C(=O)CCC(=O)OCC(=O)N2CCN(S(=O)(=O)c3ccc(C)cc3C)CC2)cc1 do in these assays?
ADAM17 inh: inactive; PLC-beta3 inh: inactive; ADAM10 inh: 21; KLK7 zymogen act: inactive; PLCg1 inh: inactive; ADAM10 confirm: inactive; ADAM17 counter: inactive

Results for C=CCN1C(=O)[C@@H](CC(=O)NCc2cccs2)[C@]2(C(=O)OC)CCCCC=C12 ?
ADAM17 inh: inactive; PLC-beta3 inh: inactive; ADAM10 inh: inactive; KLK7 zymogen act: inactive; PLCg1 inh: inactive

Results for CCC[C@@H](/C=C/C(=O)OC(C)(C)C)Sc1ccc(C(C)(C)C)cc1 ?
ADAM17 inh: inactive; PLC-beta3 inh: inactive; ADAM10 inh: inactive; KLK7 zymogen act: inactive; PLCg1 inh: inactive

What do the screens show for `CCCCNC(=O)C1C(c2ccccc2)=Nc2ccccc2N1C(=O)c1ccc(C)cc1` (stereo not given)?
ADAM17 inh: inactive; PLC-beta3 inh: inactive; ADAM10 inh: inactive; KLK7 zymogen act: inactive; PLCg1 inh: inactive

What do the screens show for `Nc1nc(N)c(-c2cccc(C(F)(F)F)c2)c(Cc2cccc(C(F)(F)F)c2)n1`?
ADAM17 inh: 15; PLC-beta3 inh: inactive; ADAM10 inh: 37; KLK7 zymogen act: inactive; PLCg1 inh: inactive; ADAM10 confirm: inactive; ADAM17 counter: inactive

How did O=C1c2ccccc2C(=O)N1CCc1c(-c2ccccc2)[nH]c2ccccc12 do in these assays?
ADAM17 inh: inactive; PLC-beta3 inh: inactive; ADAM10 inh: 20; KLK7 zymogen act: inactive; PLCg1 inh: inactive; ADAM10 confirm: inactive; ADAM17 counter: inactive

How did CCOc1ccc(S(=O)(=O)n2cnc3ccccc32)cc1 do in these assays?
ADAM17 inh: inactive; PLC-beta3 inh: inactive; ADAM10 inh: 64; KLK7 zymogen act: inactive; PLCg1 inh: inactive; ADAM10 confirm: inactive; ADAM17 counter: inactive

From PubChem
